Compounds with a hit are over-represented: about 15% of the library has one in this group of screens.
12-LOX inh: inhibitors of human 12S-lipoxygenase ALOX12; purified 12hLO, xylenol orange hydroperoxide absorbance; P18054; Potency, µM (titrated, usually from 108 µM), for inactives: at the highest dose activity change, negative = inhibition, actives largely listed as inhibitors; actives 1.1% (n = 580,000)
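Hydroperoxide product was detected by ferrous iron/xylenol orange as the 573 to 405 nm absorbance ratio. Arachidonic acid at 40 uM (final) was turned over for 30 min at room temperature by 150 nM human 12hLO, pH 7.0 Hepes buffer, after 15 min compound preincubation.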
TDP1 cell noCPT: qHTS for Inhibitors of human tyrosyl-DNA phosphodiesterase 1 (TDP1): qHTS in cells in absence of CPT; actives 15% (n = 420,000); Potency, µM (series often up to 46.2 µM), inactives show at the highest dose activity change, negative = growth inhibition, hits mostly inhibitors; DT40 Tdp1-/- hTDP1 cells, no CPT, ATP luminescence, 48 h; note: nearly all actives have a fitted effect of over 55% in size
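Growth kinetics read by CellTiter-Glo luminescence after ≥48 hr at 37 °C. Cells: DT40 Tdp1-/- stably carrying human TDP1, 400 per well, compound exposure in the absence of CPT (DMSO vehicle).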
RORgamma inh: ROR gamma (mouse) transcription inhibition. Potency, µM (top dose mostly 53.6 µM), without a hit: top-dose activity change, negative = inhibition, hits mostly inhibitors. Drosophila S2 Gal4-RORgamma UAS-luciferase reporter, 20 h. actives 5.4% (n = 310,000). P51450; note: nearly all actives have a fitted effect of over 60% in size
Target sequence (P51450 whole entry, looked up, the tested form may be a part): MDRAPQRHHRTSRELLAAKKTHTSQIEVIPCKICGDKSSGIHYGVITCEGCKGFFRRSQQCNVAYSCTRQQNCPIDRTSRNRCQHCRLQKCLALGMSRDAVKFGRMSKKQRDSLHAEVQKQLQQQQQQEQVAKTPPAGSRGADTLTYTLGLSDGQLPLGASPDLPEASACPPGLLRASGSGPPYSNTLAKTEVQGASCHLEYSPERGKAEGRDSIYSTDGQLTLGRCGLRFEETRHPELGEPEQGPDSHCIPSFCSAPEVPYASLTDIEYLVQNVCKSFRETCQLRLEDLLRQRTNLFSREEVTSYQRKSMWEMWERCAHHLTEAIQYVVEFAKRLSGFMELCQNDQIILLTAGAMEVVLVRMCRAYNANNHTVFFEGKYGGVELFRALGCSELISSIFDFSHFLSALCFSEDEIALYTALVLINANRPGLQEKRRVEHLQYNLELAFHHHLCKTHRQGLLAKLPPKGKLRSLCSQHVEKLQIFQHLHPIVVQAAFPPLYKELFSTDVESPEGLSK
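Using a luciferase readout, inhibitors were identified by reduced reporter activity in Drosophila cells coexpressing a copper-inducible Gal4–ROR gamma fusion and UAS-driven Photinus luciferase, incubated 20 hr after 700 uM copper sulfate.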
Gal4-VP16 FLuc: inhibits Gal4-VP16 luciferase reporter, ROR gamma counter-screen. Drosophila S2 Gal4-VP16 UAS-luciferase, luminescence, 20 h. Potency, µM (titrated, usually from 53.6 µM), without a hit: at the top dose activity, negative = inhibition, actives largely listed as inhibitors. actives 3.5% (n = 310,000). AID 2546;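 note: Gal4-VP16 expression switched on by copper sulfate through the metallothionein promoter; nearly all actives have a fitted effect of over 50% in size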
ELG1 repair inh: inhibitors of ELG1-dependent DNA repair in HEK293T cells | HEK293T ELG1-luciferase reporter, luminescence, 16 h; DNA damage induced by 5-fluorouridine | Potency, µM (highest dose often 46.1 µM), for the others: at the top dose activity change, negative = inhibition, usual class: inhibitors | actives 2.3% (n = 330,000) | AID 504467; note: nearly all actives have a fitted effect of over 55% in size
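DMSO vehicle served as the neutral condition. Each well held 2,000 cells given 5-fluorouridine plus compound; after 16 hr at 37 °C/5% CO2, ONE-Glo was added and luciferase measured 30 min later.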
TDP1 cell CPT: growth inhibition of DT40 Tdp1-/-;hTDP1 cells with camptothecin (screen for TDP1 inhibitors); chicken DT40 Tdp1-/-;hTDP1 cells + 20 nM CPT, ATP luminescence, 48 h; Potency, µM (doses to about 46.2 µM), inactives show at the top dose activity change, negative = growth inhibition, usual class: inhibitors; actives 12% (n = 420,000); AID 686979; note: nearly all actives have a fitted effect of over 55% in size
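Chicken DT40 Tdp1-/- cells stably complemented with human TDP1 were seeded at 400 cells/well in medium containing 20 nM camptothecin, exposed to pin-transferred compounds, and grown at 37 °C for at least 48 hr. Viability was read as ATP luminescence.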
Numbers without * were called inactive; i = inactive; u = inconclusive; x = not tested or not shown; [ ] = another dose, or the depositor's remark. Calls come from the whole dose curve; as a rule, active = well fitted curve in the direction sought with a large enough effect; inconclusive = small, poorly fitted or top-dose-only effect, or another doubt; inactive = no such curve, though single readings can be large; an effect the other way counts as inactive or inconclusive. % is set by controls: 0 for no effect and ±100 for the full control effect; potency is the fitted concentration of half-maximal effect.

SMILES	12-LOX inh	TDP1 cell noCPT	RORgamma inh	Gal4-VP16 FLuc	ELG1 repair inh	TDP1 cell CPT
COc1cc(/C=C/C(=O)c2ccc(F)cc2)cc(OC)c1OC	76%	16µM*	14%	6%	u	u
Cc1ccc(CNc2oc(-c3cccc4ccccc34)nc2C#N)cc1	-5%	x	x	x	x	x
COc1cc(-c2cc(O)c(-c3ccc4ccccc4n3)c(=O)[nH]2)cc(OC)c1OC	-21%	15µM*	x	x	x	u
O=C(Nc1cccc2ccccc12)c1csc(COCCO)n1	-2%	-45%	x	x	x	-58%
O=C(COC(=O)Cc1n[nH]c(=O)c2ccccc12)NNC(=O)c1ccc(Cl)cc1	163%	23µM*	x	x	-1%	21µM*
COCCNC(=O)c1nc(-c2cccc3[nH]ccc23)no1	-3%	x	x	x	x	x
Cc1ccc(-c2nc3cccnc3o2)cc1NC(=O)COc1ccc(Cl)cc1C	0%	u	4%	-14%	-7%	u
C=CCSc1nnc(NC(=O)c2nc(SCC)ncc2Cl)s1	20%	-4%	11µM*	u	-1%	u
Cc1ncoc1C(=O)N1C[C@H]2OC(=O)N(CCc3cccc(Cl)c3)[C@H]2C1	27%	x	x	x	x	x
Cc1ccc(NC(=O)CCC(=O)N2Cc3ccccc3Oc3ncccc32)cc1Cl	-27%	u	x	x	x	23µM*
O=C1CCCc2ccccc2N1Cc1ccccc1Cl	-6%	u	4%	-4%	-15%	u
CC1CCN(CCOCCSc2ccc(Cl)cc2)CC1	u	18µM*	-28%	2%	-4%	u
CCOc1ccc(CN(C)C(=O)CCNC(=O)c2ccco2)cc1	205%	-3%	x	x	11%	-7%
O=C(CSc1n[nH]c(=O)n1C1CC1)Nc1cc(Cl)ccc1Oc1ccccc1	5%	15µM*	6%	u	u	16µM*
O=C(NCCc1noc(C(F)(F)F)n1)[C@H]1CCC[C@H](O)C1	33%	x	x	x	x	x
CCN(CC)CCOc1ccc(-c2nc3cc(Cl)ccc3s2)cc1	x	4.7µM*	7%	0%	x	4.7µM*
COc1cc(/C=C/c2cc(C(=O)O)c3ccccc3n2)ccc1OCCC(C)C	-30%	x	x	x	x	x
O=C(NC1CCN(c2cc(-c3ccc(F)cc3)[nH]n2)C1)c1ccc(F)cc1Cl (stereo not drawn)	30%	x	x	x	x	x
Cc1c(Cl)cccc1NC(=S)N1CCN(Cc2ccccc2)CC1	0%	-14%	10µM*	u	-5%	-28%
O=[N+]([O-])c1ccc(/C=C/c2ccc3cccc([N+](=O)[O-])c3n2)cc1	-29%	u	u	-27%	10%	-24%
COc1ccccc1C(=O)N1CCCCCC1c1nc(C)no1 (stereo not drawn)	39%	x	x	x	x	x
CCOC(=O)c1cnc(Nc2cc(F)ccc2F)c2ccccc12	0%	x	x	x	x	x
O=C(Nc1ccc2snnc2c1)Nc1cccc2ccccc12	-20%	u	-43%	u	u	23µM*
CC(C)S(=O)(=O)c1csc(NC(=O)Nc2cc(Cl)ccc2Cl)c1Cl	i	u	-10%	-15%	21µM*	16µM*
Cc1ccc2sc(N3CCN(C(=O)CCS(=O)(=O)c4ccc(F)cc4)CC3)nc2c1C	u	2.6µM*	x	x	x	4.1µM*
SMILES	12-LOX inh	TDP1 cell noCPT	RORgamma inh	Gal4-VP16 FLuc	ELG1 repair inh	TDP1 cell CPT
COc1cccc(NC(=O)O[C@@H]2CC[C@]3(C)C(CC[C@@H](O)[C@H]3CC(=O)N3CC[C@H](NC(C)=O)C3)[C@]2(C)CO)c1 (stereo partly drawn)	45%	x	x	x	x	x
CC1(C)CC(NC(=S)NCCc2ccccc2)CC(C)(C)N1	-2%	x	x	x	x	x
O=C1c2ccccc2C(=O)N1/N=C/c1ccc(O)c(O)c1	22µM*	-20%	-23%	-8%	-5%	-26%
COc1cccc(NC(=O)CSc2nnc(-c3cc(C)n(-c4ccccc4)c3C)o2)c1	x	u	10µM*	11µM*	u	u
O=C(/C=C/c1ccc(-c2ccc(Cl)c(Cl)c2)o1)c1ccc(Br)cc1	13µM*	x	x	x	x	x
Cc1cccc(-c2ocnc2C(=O)Nc2cc(C)ccc2C)c1	-12%	x	x	x	x	x
Oc1cccc(C(Nc2nccs2)c2ccc3cccnc3c2O)c1 (stereo not drawn)	u	4.6µM*	1.4µM*	3.5µM*	u	3.7µM*
CC(C)(C)c1ccc(C(=O)Nc2ccc(Oc3ccc(Cl)cc3Cl)cc2)cc1	-22%	x	x	x	x	x
COc1ccc(-c2nc(NCCN3CCCCC3C)c3ccccc3n2)cc1 (stereo not drawn)	-3%	x	x	x	x	x
CC(C)c1ccc(OCC(=O)Nc2ccc3oc(-c4cccnc4)nc3c2)cc1	-22%	x	x	x	x	x
CCc1ccc2nc(C)cc(C(=O)OCC(=O)c3cccc([N+](=O)[O-])c3)c2c1	0%	x	x	x	x	x
CCC1(O)CCC12CCN(C(=O)c1cccs1)CC2 (stereo not drawn)	40%	x	x	x	x	x
CC(C)(C)OC(=O)COc1ccc2c(=O)c(-c3ccccc3)coc2c1	-7%	x	x	x	x	x
COc1ccccc1C(=O)N(CCN(C)C)c1nc2cc(C)cc(C)c2s1	u	26µM*	-22%	-3%	7%	u
CCOc1ccccc1N1CCN(C2=C(NS(=O)(=O)c3cccs3)C(=O)c3ccccc3C2=O)CC1	-1%	26µM*	0%	-2%	23µM*	u
CCCOc1ccc(CSCCNC(=S)Nc2ccccc2)cc1	u	23µM*	2.8µM*	u	u	26µM*
N#Cc1ccc(C2Nc3ccccc3C(=O)N2c2ccc(Cl)cc2)cc1 (stereo not drawn)	-26%	x	x	x	x	x
C/C(=N\NC(=S)NCCc1ccccc1)c1ccc(O)cc1O	u	u	u	u	-28%	u
